The values that follow come from PubChem BioAssay (EPA / NIEHS).

The structures appear in SMILES notation. Inconclusive results are not listed. Activity calls are given as the source filed them. How the source made its calls: active means hit-call score of the fitted dose curve at least 0.9, where 1 is the maximum; inconclusive means response in the unintended direction; inactive means score below 0.9.

Read-out in this experiment: Cytochrome P450 2C9 (Homo sapiens) (UniProt P11712)
Kind of experiment: CLD_CYP2C9_24hr: CellzDirect (CLD) Gene Expression Assay for xenobiotic metabolism (CYP2C9) at 24 hours (AID 2283688). On the procedure:
CLD_24hr is a cell-based, multiplexed-readout assay that uses hepatocyte, a human liver primary cell, with measurements taken at 24 hours after chemical dosing in a 96-well plate.CLD_CYP2C9_24hr is one of 16 assay component(s) measured or calculated from the CLD_24hr assay. It is designed to make measurements of mRNA induction, a form of inducible reporter, as detected with chemiluminescence signals by Quantitative Nuclease Protection Assay (qNPA) technology.Data from the assay component CLD_CYP2C9_24hr was analyzed at the endpoint, CLD_CYP2C9_24hr, in the positive analysis fitting direction relative to DMSO as the negative control and baseline of activity. Using a type of inducible reporter, gain-of-signal activity can be used to understand changes in the reporter gene as they relate to the gene CYP2C9. Furthermore, this assay endpoint can be referred to as a primary readout. To generalize the intended target to other relatable targets, this assay endpoint is annotated to the cyp intended target family, where subfamily is xenobiotic metabolism.
Human hepatocyte cultures were treated daily for two consecutive days with fresh dosing solutions containing appropriate concentrations of the 320 ToxCast chemicals (chemical identities were blinded to CellzDirect and other ToxCast collaborators), vehicle control (0.2% DMSO), and positive control inducers as summarized in Table 1. Due to the large number of treatment groups and chemicals examined, the ToxCast chemicals were divided into two groups (spanning two independent cultures of hepatocytes from separate donor preparations (Hu778: ToxCast plates 1 and 2; Hu776: ToxCast plates 3 and 4). Each preparation of human hepatocyte cultures was treated with respective vehicle control, medium only control, set of six positive controls/reference chemicals for the five hepatic receptor pathways, and a subset of eight of the ToxCast chemicals (indoxacarb, pyrithiobac-sodium, norflurazon, cyhalofop-butyl, methomyl, thiram, acetochlor, and propiconazole). These replicate data, coupled with internal replicates designed within the blinded ToxCast chemical library, provided additional data to evaluate interindividual differences between hepatocyte preparations and their potential impact on chemical profiles.Cell morphology and integrity were evaluated using phase-contrast microscopy as an indicator of hepatocyte cell health (Tyson & Green, 1987). Cultures for each treatment group (i.e., media, vehicle [0.2% DMSO], positive control inducers [multiple concentrations], and the ToxCast chemicals [multiple concentrations]) were observed and cell morphology was assessed relative to vehicle control cultures at each harvest time point (0, 6, 24, or 48 h). […] Images were evaluated at the conclusion of the study to assess changes in cell integrity and account for the effects of chemical exposure on uncharacteristic changes in concentration-dependent gene expression profiles. The results from these determinations of apparent cytotoxicity were annotated (yes/no) alongside the corresponding qNPA data for reference.At the conclusion of each treatment period, hepatocyte cultures (96-well) were washed with 1 volume of HBSS, lysed by addition of 25 ul ArrayPlate lysis buffer (HTG, Tucson, AZ), and 70 ul/well of Denaturation Oil, denatured by incubation at 95C for 10 min, and frozen at approximately -70C until analysis by nuclease protection assay (qNPA) (Roberts et al., 2007). For qNPA analysis, cell lysates were thawed at 50C for approximately 30 min, qNPA probes were added, and samples were incubated at 95C for 10 min to begin the detection process by denaturing the target RNA, dissociating the duplexes and secondary structure hybridization. At the conclusion of the hybridization period, S1 nuclease reagent was added to each sample to digest all nonprotected nucleotides at 50C for 60-90 min. […]
Regarding `ClC1C(Cl)C(Cl)C(Cl)C(Cl)C1Cl` (stereo not given), the result was inactive.
In the case of `COC(=O)c1ccccc1S(=O)(=O)NC(=O)N(C)c1nc(C)nc(OC)n1`, the outcome was inactive.
The value for `Clc1ccccc1-c1nnc(-c2ccccc2Cl)nn1` was “inactive”; that for `CN1CSC(=S)N(C)C1` was “inactive”; that for `C#CCN1C(=O)COc2cc(F)c(N3C(=O)C4=C(CCCC4)C3=O)cc21` was “inactive”.
As for `CCCN(CCC)c1c([N+](=O)[O-])cc(C(F)(F)F)cc1[N+](=O)[O-]`, the call was inactive.
For the compound `COP(=S)(OC)Oc1ccc([N+](=O)[O-])cc1`, the outcome was inactive.
Regarding `CNC(=O)Oc1cccc(N=CN(C)C)c1`, the result was inactive.
For `CCOc1nc(NC)nc(NC(=O)NS(=O)(=O)c2ccccc2C(=O)OC)n1`, the compound was classed as inactive.
Regarding `O=[N+]([O-])c1c(Cl)c(Cl)c(Cl)c(Cl)c1Cl`, the compound was called inactive.
For `COc1nn(CSP(=S)(OC)OC)c(=O)s1`, the call was inactive.
On to `CC(C)(C)C(O)/C(=C\c1ccc(Cl)cc1Cl)n1cncn1` (stereo not given), for which the outcome was inactive.
Regarding `O=C(O)CCCOc1ccc(Cl)cc1Cl`, the compound was called inactive.
For the compound `CCC(C)(NC(=O)c1cc(Cl)c(C)c(Cl)c1)C(=O)CCl` (stereo not given), the result was inactive.
`O=S1OCC2C(CO1)C1(Cl)C(Cl)=C(Cl)C2(Cl)C1(Cl)Cl` (stereo not given): the compound was classed as inactive.
`CC(C)OC(=O)Nc1cccc(Cl)c1`: the call was inactive.
For the compound `O=S(=O)(O)C(F)(F)C(F)(F)C(F)(F)C(F)(F)C(F)(F)C(F)(F)C(F)(F)C(F)(F)F`, the call was inactive.
As for `CCOCN(C(=O)CCl)c1c(C)cccc1CC`, the entry is “inactive”.
`CC(C)(C)C(O)C(Oc1ccc(Cl)cc1)n1cncn1` (stereo not given): the call was inactive.
The value for `CCC(C)(C)C(=O)OC1=C(c2ccc(Cl)cc2Cl)C(=O)OC12CCCCC2` was “inactive”; that for `CNC(=O)/C=C(\C)OP(=O)(OC)OC` was “inactive”.
`CC1(C)C(C=C(Cl)Cl)C1C(=O)OC(C#N)c1ccc(F)c(Oc2ccccc2)c1` (stereo not given): the outcome was inactive.
In the case of `COC(=O)c1ccccc1CS(=O)(=O)NC(=O)Nc1nc(OC)cc(OC)n1`, the outcome was inactive.
For the compound `C[C@H]1[C@H](c2ccc(Cl)cc2)SC(=O)N1C(=O)NC1CCCCC1`, the compound was called inactive.
As to `Oc1ccc(Cl)cc1Cc1ccccc1`, the call was inactive.
Turning to `Cc1[nH]c(=O)n(C(C)(C)C)c(=O)c1Cl`, the result was inactive.
`O=C(NC(=O)c1c(F)cccc1F)Nc1ccc(OC(F)(F)C(F)OC(F)(F)F)c(Cl)c1` (stereo not given): the call was inactive.
For `OCCOc1ccccc1`, the compound was called inactive.
The value for `COc1cc(OC)nc(NC(=O)NS(=O)(=O)c2cc(NC=O)ccc2C(=O)N(C)C)n1` was “inactive”; that for `CCOC1Oc2ccc(OS(C)(=O)=O)cc2C1(C)C` (stereo not given) was “inactive”.
